# Cruzain Triton = cruzain (T. cruzi) inhibition with detergent; actives 0.43% (n = 200,000); Potency, µM, without a hit: max response, negative = inhibition, most hits filed as inhibitors; P25779; AID 1478; purified cruzain, Z-FR-AMC fluorescence, 0.01% Triton;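 further: plate controls were neutral wells for no effect and buffer without enzyme for full effect; nearly all actives have a fitted effect of over 40% in size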
# Target sequence (P25779 123-467 limits assumed): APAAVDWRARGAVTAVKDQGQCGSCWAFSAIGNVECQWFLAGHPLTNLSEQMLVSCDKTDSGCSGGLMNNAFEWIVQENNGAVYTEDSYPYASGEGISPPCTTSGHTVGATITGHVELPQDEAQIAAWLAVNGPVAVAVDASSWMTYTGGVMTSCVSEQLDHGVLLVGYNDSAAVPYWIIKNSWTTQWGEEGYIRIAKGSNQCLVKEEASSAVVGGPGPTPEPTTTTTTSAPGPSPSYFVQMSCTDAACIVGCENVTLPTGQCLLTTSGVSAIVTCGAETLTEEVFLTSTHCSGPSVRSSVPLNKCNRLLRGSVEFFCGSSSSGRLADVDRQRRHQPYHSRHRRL
#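 Cruzain (1.5 nM) preincubated 15 min at RT with compound in 100 mM sodium acetate pH 5.5, 5 mM DTT, 0.01% Triton X-100. Reaction started with 2 uM Z-FR-AMC; AMC fluorescence (ex 360/em 450 nm) change over 60 s gave rate.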
# Cruzain inh noDet = blocks cruzain activity in detergent-free assay; actives 2.3% (n = 200,000); Potency, µM, for inactives: max response, negative = inhibition, most hits filed as inhibitors; AID 1476; purified cruzain, Z-FR-AMC fluorescence, no detergent;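 further: plate controls were enzyme without inhibitor for no effect and buffer without enzyme for full effect; nearly all actives have a fitted effect of over 40% in size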
#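 Detergent-free condition (0.00005% Triton X-100) in acetate buffer pH 5.5 with DTT. 1.5 nM enzyme and compound were pre-mixed 15 min, then 2 uM Z-FR-AMC substrate added; reaction progress from fluorescence change between first and third reads (60 s).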
# Active calls of the source: *; ? = inconclusive. Shown are actives, neighbours in structure and some others; about 2.6% of the full set was active somewhere. The call rests on the fitted dose curve; in most records, active means well fitted curve in the direction sought with a large enough effect; inconclusive means small, poorly fitted or top-dose-only effect, or another doubt; inactive means no such curve, though single readings can be large; an effect the other way counts as inactive or inconclusive. Potency means the concentration at half of the fitted maximal effect.
SMILES,Cruzain Triton,Cruzain inh noDet
Cc1cc(C)c(C)c(S(=O)(=O)ON2C(=O)c3ccccc3C2=O)c1C,20µM*,25µM*
O=c1c(C(c2ccccc2)c2c(O)sc3ccccc3c2=O)c(O)sc2ccccc12,25µM*,?
Cc1cccc(CSc2nc3sc(C)c(C)c3c(=O)n2Cc2ccco2)c1,4%,?
CSc1nc(Nc2ccc(C)cc2)c(C#N)c(-c2ccccc2)n1,-2%,-8%
COc1ccc(-c2ccc(C#N)c(SCC(=O)NCCc3ccccc3)n2)cc1OC,3%,1%
COc1cc(/C=N/Nc2cccc(C)c2)ccc1OC(=O)c1ccco1,-2%,16µM*
CCc1ccc(C(=O)c2cn(CC(=O)Nc3cc(OC)ccc3OC)c3nc(C)ccc3c2=O)cc1,-4%,-3%
Cc1cccc(Cn2c(=O)n3nc(-c4ccccc4)nc3c3ccccc32)c1,-4%,2%
CC(C)(C)c1ccc(C(=O)NC(Cc2c[nH]c3ccccc23)C(=O)OCC(=O)c2ccc(Br)cc2)cc1 (stereo not given),-4%,10µM*
COc1ccc(/C=c2/sc3nc(-c4ccccc4)c(-c4ccccc4)n3c2=O)cc1,-5%,6.3µM*
O=C(CCc1ccccc1)Nc1ccc(N2CCCCC2)cc1,-3%,12%
O=C1CSC(c2cn(-c3ccccc3)nc2-c2cc3ccccc3o2)N1Cc1ccccc1 (stereo not given),4%,?
CCOC(=O)c1c(NC(=S)Nc2ccc(C)cc2)sc2c1CCC2,-5%,?
COc1ccc(C2CC(c3ccccc3OC(C)=O)=NN2C(=O)/C=C/c2ccccc2)cc1 (stereo not given),-6%,-20%
COc1ccccc1NC(=O)c1sc2ncn(Cc3ccc(C)cc3)c(=O)c2c1C,7%,-9%
COc1cccc(-c2nc(N3CCN(Cc4ccccc4)CC3)c3ccccc3n2)c1O,-12%,-4%
CNc1oc(-c2ccc(Cl)cc2)nc1P(=O)(c1ccccc1)c1ccccc1,13µM*,?
COCCn1c(=O)cnc2cnc(OCc3ccccc3)nc21,-3%,-1%
N[C@H]1[C@@H](C(=O)O)[C@H]2C=C[C@H]1C2,8%,10%
Cc1ccc(C(=O)NC(=S)Nc2ccc(-c3cc4ccccc4oc3=O)cc2)c(C)c1,-1%,?
CCOC(=O)c1ccc(NC(=O)CSc2ccc3ccccc3n2)cc1,-4%,20%
Cc1ccccc1Nc1nnc(SCc2cc([N+](=O)[O-])cc3c2OCOC3)s1,1%,13µM*
CC1CCC(NC(=O)Cn2ncc3c4ccccc4n(Cc4ccc(Cl)cc4)c3c2=O)CC1 (stereo not given),-2%,2%
COc1ccc(CCn2c(=O)c3cccnc3n(CC(=O)Nc3c(C)cccc3C)c2=O)cc1OC,0%,5%
N#Cc1ccc2c(c1)N(CCCN1CCC(O)CC1)c1ccccc1S2,-9%,-2%
SMILES,Cruzain Triton,Cruzain inh noDet
Cc1ccc(OCCSc2nnc(NC(=O)c3ccco3)s2)cc1,4%,25µM*
CCOc1cc(/C=C2\CCC/C(=C\c3cc(Cl)c(O)c(OCC)c3)C2=O)cc(Cl)c1O,6%,13µM*
CC(C)[C@H](NC(=O)OCc1ccccc1)C(=O)NCc1ccccc1,-3%,-10%
CNC(=O)C1CCC(Cn2c(=O)c3sccc3n(CC(=O)NCc3ccc(C)cc3)c2=O)CC1 (stereo not given),-2%,-1%
CCCCC(CC)COCCCN (stereo not given),0%,-3%
CN(C)CCNc1oc(/C=C/c2ccccc2)nc1C#N,-29%,25µM*
COc1ccccc1CNc1ncnc2onc(-c3ccc(Cl)cc3)c12,-2%,15%
COc1ccc(NS(=O)(=O)c2cccc(C(=O)N/N=C(\C)c3ccc(-n4ccnc4)cc3)c2)cc1,1%,-12%
Nc1c(S(N)(=O)=O)cc(S(N)(=O)=O)cc1S(N)(=O)=O,0%,5%
Cc1ccc(-n2nc(C)c(C3C(C#N)=C(N)Oc4c3c(=O)oc3ccccc43)c2Cl)cc1 (stereo not given),0%,20µM*
Cc1ccc2onc(CNC(=O)Nc3ccccc3C#N)c2c1,-1%,-8%
Cc1cc(/C=N/NC(N)=S)c(C)n1-c1ccc(Cl)cc1,28µM*,?
Cc1ccccc1NC(=O)CSc1nc(N2CCCCC2)nc(N2CCCCC2)n1,-1%,-1%
Cc1ccc(OCCn2c(C3CC(=O)N(Cc4ccc(F)cc4)C3)nc3ccccc32)c(C)c1 (stereo not given),-1%,-2%
COc1ccc(Cl)cc1NC(=O)c1cc(-c2ccccc2O)n[nH]1,-2%,10µM*
COc1cc2c(cc1NC(=O)CSCC(=O)O)oc1ccccc12,-5%,-19%
COc1ncc2nc(-c3ccccc3)c(=O)n(C)c2n1,-9%,-5%
Cc1cccc(NC(=S)N/N=C/c2c[nH]c3ccccc23)c1,?,-24%
CCCCn1c2ccc(F)cc2c2nnc(SCCN(CC)CC)nc21,16µM*,20µM*
Cc1cccc(NS(=O)(=O)c2ccc3c(c2)n(C)c(=O)n3C)c1C,0%,-3%
COC(=O)CSc1nc2c(c(-c3ccco3)c1C#N)CCCC2,28µM*,20µM*
CCc1ccccc1NC(=O)CSc1nc2c(c(=O)[nH]1)CN(Cc1ccccc1OC)CC2,-2%,7%
C=CCN=C1NN=C(c2cc(C)n(CC=C)c2C)CS1,-8%,25µM*
CCCOc1ccc(C(=O)NC(=S)Nc2nc3ccccc3s2)cc1,2%,?
CCc1cc2c(nc1CC)CCN(CC/C(C)=N/O[C@@H](C)c1cc(-c3c(C)cc(C)cc3C)no1)C2,-5%,-2%
SMILES,Cruzain Triton,Cruzain inh noDet
O=C(NCCc1cn2ccsc2n1)C1CCCCC1,-7%,13µM*
COc1ccc(/C=N/OC/C(O)=C(\C#N)c2nc3ccccc3[nH]2)cc1OC,-5%,-6%
CCOc1ccccc1NC(=O)Nc1ccc(Cl)cc1,-10%,-10%
Cc1cc(C)c(C#N)c(SCc2nnc(-c3ccccc3)o2)n1,-5%,4%
CCCCC(CC)C/C=C1\CC(C(=O)OCC)Oc2ccccc21 (stereo not given) (tested in a mixture with another compound),-1%,-4%
O=C(CCC(=O)OCC(=O)c1ccc(Cl)cc1)NC1CCCCC1,-7%,-8%
CCCn1c(=O)c(C(=O)NNS(=O)(=O)c2ccc(C)cc2)c(O)c2ccccc21,-4%,13µM*
O=C(CCc1ccc(S(=O)(=O)N2CCCCC2)cc1)c1nnc(-c2ccccc2)o1,-3%,25µM*
CCc1ccc(CNC(=O)c2ccc3c(c2)c(C)c(C)n3Cc2ccccc2)cc1,2%,32µM*
CCOc1ccccc1CNC(=O)C1CCN(S(=O)(=O)c2cccc3nonc23)CC1,0%,-6%
Cc1ccc(C(=O)COC(=O)c2cc(-c3cccs3)nc3ccccc23)cc1,-8%,?
Cc1cccc(Cn2ccn(Cc3ccc(Cl)cc3)c(=O)c2=O)c1,-2%,?
Nc1c(C(=O)NCCCc2ccccc2)c2nc3ccccc3nc2n1Cc1cccs1,6%,6.3µM*
Cc1ccc(C)c(NC(=O)N2CCN3CCCCC3C2)c1 (stereo not given),-1%,13%

# Screening data deposited in PubChem BioAssay by National Center for Advancing Translational Sciences (NCATS).
